SMILES strings stand for the structures. Calls of active or inactive are those of the source. How the source made its calls: active means hit-call score of the fitted dose curve at least 0.9, where 1 is the maximum; inactive means score below 0.9.

The experiment in a line: ATG_TA_CIS: Attagene CIS-FACTORIAL HepG2 Assay for human TA Basal Promoter (AID 2282964). The note with it: HepG2 Attagene CIS-factorial TA basal promoter reporter; actives raise or lower the signal. Here is the method:
ATG_CIS is a cell-based, multiplexed-readout assay that uses HepG2, a human liver cell line, with measurements taken at 24 hours after chemical dosing in a 24-well plate.ATG_TA_CIS is one of 52 assay component(s) measured or calculated from the ATG_CIS assay. It is designed to make measurements of mRNA induction, a form of inducible reporter, as detected with fluorescence intensity signals by Reverse transcription polymerase chain reaction (RT-PCR) and Capillary electrophoresis technology.Data from the assay component ATG_TA_CIS was analyzed into 1 assay endpoint. This assay endpoint, ATG_TA_CIS, was analyzed with bidirectional fitting relative to DMSO as the negative control and baseline of activity. Using a type of inducible reporter, measures of mRNA for gain or loss-of-signal activity can be used to understand the background control at the transcription factor-level as they relate to the gene . Furthermore, this assay endpoint can be referred to as a secondary readout, because this assay has produced multiple assay endpoints where this one serves a background control function. To generalize the intended target to other relatable targets, this assay endpoint is annotated to the background measurement intended target family, where the subfamily is internal marker.
Human liver HepG2 cells are transiently transfected with multiple reporter transcription units (MRTUs) in 6-well plates using FuGene 6 reagent (Roche; 3 ml FuGene/1 mg DNA). The MRTU constructs are regulated by a cis-regulating element (promoter). […] A major difference between the CIS and TRANS system is that in CIS activities of endogenous TFs are measured, whereas the TRANS assay evaluates changes in activities of exogenous, chimeric NR-Gal4 proteins. […] At the end of 24 hour incubation, total RNA was isolated using TriZol reagent (Invitrogen). The isolated RNA is then reverse-transcribed using oligo(dT) primer and Mo-MLV reverse transcriptase (Invitrogen) with DNAse I (Ambion) treatment for 30 min. The one-tenth of the produced cDNA was amplified by PCR using Taq DNA polymerase (Invitrogen) and two reporter sequence-specific primers. The PCR products were fluorescently labeled by primer extension with 6-arboxyfluorescein (6-FAM) 5'-labeled reporter sequence-specific primer (2 min at 95 C, 20 s at 68 C and 10 min at 72 C) and these products were digested with 5U of HpaI (New England Biolabs) for 2h at 37 C. The fragments were purified using Qiaquick PCR columns (Qiagen), analyzed on an ABI 3130xL genetic analyzer (Applied Biosystems) with peak positions identified by using a set of X-rhodamine (ROX)-labeled MapMarker1000 molecular weight standards (BioVentures). The raw capillary electrophoresis data was processed using Attagraph software (Attagene).
As to `COc1ccc(Cl)cc1C`, the compound was called inactive.

For the compound `Cc1ccc(S)cc1`, the compound was called inactive.

For `Cc1cc(C2(c3cc(C)c(O)cc3C)OS(=O)(=O)c3ccccc32)c(C)cc1O`, the call was inactive.

For the compound `C=C(C)C(=O)Nc1ccc(Cl)c(Cl)c1`, the result was inactive.

With `O=CCCc1ccccc1`, the compound was classed as inactive.

Take `CC(C)=CCCC(C)=CCCC(C)=CCO`: the call was inactive.

Consider `CCCC[n+]1ccccc1`, for which the result was inactive.

In the case of `CCO[Si](CCCS)(OCC)OCC`, the outcome was inactive.

As for `CC(C)(C)c1n[nH]c(=S)n(N)c1=O`, the compound was called inactive.

As to `CC(O)C(C)O` (stereo not given), the result was inactive.

For `C=C(C)C(=O)O[C@H]1C[C@@H]2CC[C@@]1(C)C2(C)C`, the outcome was inactive.

On to `CC(=O)O[C@H](CC(=O)[O-])C[N+](C)(C)C`, for which the compound was called inactive.

On to `CC1CCC2CC1C2(C)C` (stereo not given), for which the call was inactive.

For `CC1=CCC(O)(C(C)C)CC1` (stereo not given), the result was inactive.

As for `CCCCN`, the call was inactive.

In the case of `CC[C@]12CCCN3CCc4c(n(c5ccccc45)[C@@](O)(C(=O)OC)C1)[C@@H]32`, the compound was classed as inactive.

For the compound `CCCCOCCOCCOCCOCCO`, the outcome was inactive.

For `CCCCCNCCCCC`, the call was inactive.

`COc1cc(C(C)(C)C)c(O)c(C(C)(C)C)c1`: the result was inactive.

As for `O=c1[nH]nnc2ccccc12`, the call was inactive.

For `Clc1ccc2c(c1)C(N1CCNCC1)=Nc1ccccc1O2`, the compound was called inactive.

As for `OCc1cccnc1`, the call was inactive.

For the compound `O=C1NC(=O)c2ccccc21`, the outcome was inactive.

Take `CCCCCCCCCCCCN`: the call was inactive.

As to `CNC(=O)Oc1ccc2c(c1)[C@]1(C)CCN(C)[C@@H]1N2C`, the call was inactive.

As for `Cc1ccc(C(=O)c2cc(O)c(O)c([N+](=O)[O-])c2)cc1`, the call was inactive.

Consider `CC(C)=CCC[C@](C)(O)[C@@H]1CC=C(C)CC1`, for which the outcome was inactive.

For the compound `S=C(S)NCCNC(=S)S`, the call was inactive.

As for `O=S(=O)(O)NC1CCCCC1`, the compound was classed as inactive.

Take `CCCCC[Si](OCC)(OCC)OCC`: the result was inactive.

For the compound `CCCC(C)C=O` (stereo not given), the compound was called inactive.

Consider `CCOC(=S)SSC(=S)OCC`, for which the compound was classed as inactive.

Consider `C=C(C)C(=O)OCc1ccccc1`, for which the compound was classed as inactive.

In the case of `C=C(C)[C@@H]1CC[C@@H](C)C[C@@H]1O`, the compound was classed as inactive.

Regarding `CC(=O)OCc1ccc2c(c1)OCO2`, the compound was classed as inactive.

On to `COc1c(Cl)c(Cl)c(Cl)c(Cl)c1Cl`, for which the compound was called inactive.

Consider `CCCOCC(C)O` (stereo not given), for which the compound was called inactive.

With `CC1=CC(=O)NS(=O)(=O)O1`, the compound was classed as inactive.

As for `NCCNCCN`, the compound was called inactive.

In the case of `C=CCOc1nc(OCC=C)nc(OCC=C)n1`, the compound was called inactive.

Values taken from PubChem BioAssay (EPA / NIEHS).
